Laboratory results from the supplement of paper PMC3334620.
In all, about 33,000 sequences were measured (“E-score (-0.5 to 0.5)”: median about -0.054, highest 2% from about 0.35 on). Only a selection was taken, and the highest values are over-represented in it overall.

molecular target: T1, Stb5 (UniProt P38699); experiment: PBM E-score (8-mer binding enrichment) (E-score (-0.5 to 0.5)); higher = stronger / more preferred TF binding; conditions: protein concentration: 200 nM; construct: GST-full length
T1 sequence: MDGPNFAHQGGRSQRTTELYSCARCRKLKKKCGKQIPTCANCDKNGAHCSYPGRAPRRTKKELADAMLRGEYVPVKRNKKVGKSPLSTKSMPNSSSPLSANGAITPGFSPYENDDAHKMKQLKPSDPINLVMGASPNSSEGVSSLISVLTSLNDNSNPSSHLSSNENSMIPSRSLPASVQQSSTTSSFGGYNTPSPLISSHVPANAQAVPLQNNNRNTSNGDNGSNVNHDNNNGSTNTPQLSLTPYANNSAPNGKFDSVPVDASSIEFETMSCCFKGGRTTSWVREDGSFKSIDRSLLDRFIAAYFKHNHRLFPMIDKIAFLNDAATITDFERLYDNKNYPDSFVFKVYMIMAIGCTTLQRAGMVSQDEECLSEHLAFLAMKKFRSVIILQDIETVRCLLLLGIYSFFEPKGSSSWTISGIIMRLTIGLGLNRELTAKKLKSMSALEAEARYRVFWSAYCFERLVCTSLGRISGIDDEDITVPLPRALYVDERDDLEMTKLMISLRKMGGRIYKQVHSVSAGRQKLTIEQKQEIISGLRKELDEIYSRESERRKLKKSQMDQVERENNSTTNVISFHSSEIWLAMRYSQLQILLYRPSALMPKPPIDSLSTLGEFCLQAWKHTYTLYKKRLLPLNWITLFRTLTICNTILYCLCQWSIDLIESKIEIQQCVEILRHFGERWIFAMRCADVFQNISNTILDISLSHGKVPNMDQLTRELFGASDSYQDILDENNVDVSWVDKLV
Method in brief: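 E-scores (a modified Wilcoxon-Mann-Whitney statistic) were assigned by the Universal PBM Analysis Suite to every ungapped eight-base word pooled with its reverse complement. The input came from universal all-10-mer Agilent arrays made double-stranded by primer extension and probed with GST-tagged yeast transcription factors at about 100-200 nM. Fluorescent anti-GST detected bound protein, and masliner normalised the scans.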

| Sequence | PBM E-score |
| --- | --- |
| GGCGGAAA | 0.227 |
| ATATCCGA | 0.37 |
| CACTACTA | -0.117 |
| CCTCCTTC | -0.213 |
| CCTGATCC | -0.125 |
| CGCGGACA | 0.315 |
| ACGTCGGA | 0.264 |
| CCGGAGCC | 0.182 |
| ACCGCGGT | 0.39 |
| AAACCGGT | 0.304 |
| TGGAAGAA | -0.0838 |
| AGCTATTC | -0.0735 |
| AGGCGGTC | 0.258 |
| CCCGACGG | 0.437 |
| ATCACCGC | 0.447 |
| TAACTCTA | -0.0643 |
| CGGGGACA | 0.415 |
| AACCTCCC | -0.0946 |
| CCCTCACC | -0.225 |
| AGGGTTAC | -0.0791 |
| CGTTTGCA | 0.0334 |
| ACTGCGAC | 0.202 |
| ACGATTAC | -0.161 |
| ATACCGGC | 0.304 |
| GCACCACA | -0.0487 |
| ACGGACAC | 0.215 |

| Sequence | PBM E-score |
| --- | --- |
| CGCGGCAC | 0.288 |
| GCCGCCCA | 0.19 |
| GCCGCACA | 0.206 |
| AGGGCCGC | 0.36 |
| CGGCTTCA | 0.259 |
| ATAACACG | -0.0233 |
| GAGAGTGC | -0.209 |
| CTTGGGTA | -0.128 |
| AACACCCT | -0.128 |
| AATCCCCG | 0.452 |
| CCGGTGCC | 0.328 |
| ACCGCCAG | 0.368 |
| AGCGGACC | 0.359 |
| AACGGGGA | 0.288 |
| ACCCCCGA | 0.371 |
| ACCGGCGT | 0.365 |
| CTTGTCTA | -0.11 |
| AACCGATG | 0.143 |
| AGCACCGC | 0.461 |
| AAATCCGG | 0.376 |
| AGGGCAGG | -0.205 |
| ATGCACTA | -0.0627 |
| ATAAATCC | 0.382 |
| GGGCTTTA | 0.326 |
| AGGACTTC | -0.196 |
| AGCGGGAA | 0.357 |

| Sequence | PBM E-score |
| --- | --- |
| CGGACTTC | 0.374 |
| GATGCAGC | 0.0949 |
| CGGTCTAA | 0.23 |
| AGCCGGCC | 0.111 |
| GGGTTTAA | 0.398 |
| CATCACCG | 0.251 |
| TGTCGGAA | 0.26 |
| AATCCCCC | 0.127 |
| CCCGAGCA | -0.166 |
| GGTGAAGA | 0.0224 |
| CGGTAATC | 0.25 |
| AACGGACC | 0.38 |
| ACCCGGTC | 0.204 |
| GCCCCTAC | 0.076 |
| TCAGCAGA | -0.329 |
| AGGTAGTA | 0.0131 |
| CGGGCGGA | 0.359 |
| AAGTGAAC | -0.129 |
| CGCGCCGC | 0.325 |
| CGGTCATA | 0.448 |
| CTCTAATA | -0.188 |
| CGCCGCGC | 0.368 |
| GAGCCCGA | 0.264 |
| AAGTGCCC | 0.0216 |
| AGCTAACG | 0.00522 |
| ACTGCGCG | 0.122 |

| Sequence | PBM E-score |
| --- | --- |
| CACATCTG | -0.103 |
| CGGTATCC | 0.211 |
| AACATCGC | 0.0424 |
| CGGACTCA | 0.411 |
| CATGCCGA | 0.168 |
| GTCCCGAA | 0.121 |
| GCCGACCC | 0.267 |
| AGGGCCCT | -0.173 |
| CTGAAATA | -0.0506 |
| CTAATCCA | -0.106 |
| AAGGCCTG | -0.0882 |
| AAAACGCG | 0.0108 |
| AACGAGGG | -0.19 |
| ATGTGGTC | -0.168 |
| GACTATAC | 0.0897 |
| GGAACCCC | 0.19 |
| AACAGTTG | -0.0985 |
| GTTGAGGA | -0.203 |
| AACGGGGC | 0.294 |
| ATACCGTG | 0.249 |
| CTCGCCGC | 0.0978 |
| ATCTCATA | -0.186 |
| CAAGATGA | -0.286 |
| CACCGTCC | 0.407 |
| AGGCGCCA | 0.041 |
| AGGACCGA | 0.33 |

| Sequence | PBM E-score |
| --- | --- |
| ACGGTGCG | 0.281 |
| CACCGCAG | 0.344 |
| GGCCTTAA | 0.377 |
| CACCAGCG | -0.06 |
| AGCGATGA | 0.0899 |
| GGCGGGAA | 0.287 |
| AGCCCGCC | 0.359 |
| CCCGACAC | 0.34 |
| CAGGTGTA | -0.204 |
| TAGGTCCA | -0.0733 |
| CAGTCCCG | 0.192 |
| AAGTCCGA | 0.459 |
| GACCGGAA | 0.21 |
| GCTGGAAA | -0.0514 |
| CGTCCCGC | 0.2 |
| CTATATCC | 0.187 |
| GCACCGCA | 0.361 |
| CCCGCGGG | 0.361 |
| TGACCTAA | -0.117 |
| ACTCCGTC | 0.367 |
| ATGCCGAC | 0.386 |
| CGACAGTA | 0.0893 |
| ACGGGGCT | 0.366 |
| ACCGCCAT | 0.265 |
| AGCGGAGA | 0.236 |
| AGCGACTG | -0.328 |

| Sequence | PBM E-score |
| --- | --- |
| CACGGTGA | 0.282 |
| GTCCCCGA | 0.185 |
| GATAACGA | -0.102 |
| GGGTGCGA | -0.0506 |
| CAACCCCA | -0.221 |
| ATCGGAGA | 0.33 |
| CAATTCGC | 0.0656 |
| GTTACTTA | 0.0421 |
| GATCTAAC | -0.143 |
| ATCGGTGC | 0.324 |
| GCTTGAAA | -0.11 |
| GAATGAAA | 0.0556 |
| GCCGCGGA | 0.299 |
| GAGCGGTA | 0.316 |
| CCGCGGGC | 0.335 |
| ACTCCGAC | 0.425 |
| ATACTCCG | 0.371 |
| GTCGGAAA | 0.274 |
| ATACCCCG | 0.392 |
| AATCTCCC | -0.0498 |
| AATTGCCC | 0.0559 |
| CATCGCTC | -0.00533 |
| AATCTGTG | -0.207 |
| AAAGCACC | 0.311 |
| AAGCGGGG | 0.296 |
| CAAAATCG | -0.0979 |

| Sequence | PBM E-score |
| --- | --- |
| GCCGGTGA | 0.316 |
| AACCCGCA | 0.229 |
| CACCGGGC | 0.375 |
| AACCCGCC | 0.276 |
| AGCTTTTG | -0.139 |
| CAACTCCG | 0.342 |
| AGCTACAG | -0.215 |
| AGTGCCTG | -0.17 |
| ATTCGAGG | 0.0182 |
| ACCACCCT | -0.168 |
| CATGCGGA | 0.167 |
| AGGCGGCC | 0.235 |
| AGGTCCTG | -0.205 |
| AATGAATA | 0.0406 |
| GCAGTTGA | -0.177 |
| CGTTCCGA | 0.00452 |
| TGGCTTAA | -0.044 |
| ACGATCGG | 0.298 |
| AGGCGACG | -0.112 |
| AACATATT | -0.109 |
| CCGAACTA | 0.177 |
